The values below come from publication PMC11024108.

Among the targets are Histone H2B type 1-L (UniProt Q99880); Histone H2B type 1-M (UniProt Q99879); Beta-synuclein (UniProt Q91ZZ3); Histone H1.2 (UniProt P16403); Histone H2A type 1-J (UniProt Q99878); Actin, cytoplasmic 2 (UniProt P63261); Epsin-1 (UniProt Q9Y6I3); Histone H4 (UniProt P62805); Myosin-10 (UniProt Q61879); Twinfilin-1 (UniProt Q91YR1); Unconventional myosin-Va (UniProt Q99104).
Common to all, as to test: cross-link between two proteins; cross-linking mass spectrometry
The target in test [1] is Actin-related protein 2/3 complex subunit 2 (UniProt Q9CVB6).
Test [2] addresses L-lactate dehydrogenase B chain (UniProt P16125).
In test [3] the target is Large ribosomal subunit protein eL24 (UniProt Q8BP67).
Test [4] deals with Actin-related protein 2/3 complex subunit 5 (UniProt Q9CPW4).
Test [5] concerns the target Actin-related protein 2/3 complex subunit 5-like protein (UniProt Q9D898).
The target in test [6] is Large ribosomal subunit protein eL20 (UniProt Q02543).
The target of test [7] is T1, Serine/arginine-rich splicing factor 7 (UniProt Q16629).
T1 sequence: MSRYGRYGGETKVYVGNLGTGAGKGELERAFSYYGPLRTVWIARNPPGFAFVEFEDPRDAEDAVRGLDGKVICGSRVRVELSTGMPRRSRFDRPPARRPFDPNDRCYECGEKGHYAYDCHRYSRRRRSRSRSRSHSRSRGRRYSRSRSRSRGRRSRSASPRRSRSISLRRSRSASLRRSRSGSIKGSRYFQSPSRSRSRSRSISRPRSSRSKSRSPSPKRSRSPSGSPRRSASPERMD

Test [8] concerns the target Small ribosomal subunit protein eS8 (UniProt P62241).
Test [9] addresses Dihydropyrimidinase-related protein 1 (UniProt P97427).
For test [10], the target named is Dihydropyrimidinase-related protein 3 (UniProt Q62188).
In test [11] the target is AP-2 complex subunit beta (UniProt Q9DBG3).
The target in test [12] is Large ribosomal subunit protein eL34 (UniProt Q9D1R9).
For test [13], the target named is Actin-related protein 2/3 complex subunit 3 (UniProt Q9JM76).
Test [14] concerns the target Ubiquitin-like protein NEDD8 (UniProt Q15843).
In test [15] the target is Large ribosomal subunit protein uL1 (UniProt P62906).
Test [16] has as its target Large ribosomal subunit protein eL24 (UniProt P83731).
Test [17] has as its target Large ribosomal subunit protein eL42 (UniProt P83881).
The target of test [18] is Large ribosomal subunit protein uL22 (UniProt Q9CPR4).
Test [19] has as its target Actin, alpha cardiac muscle 1 (UniProt P68033).
For a further test, the target named is T2, Coronin-2B (UniProt Q8BH44).
T2 sequence: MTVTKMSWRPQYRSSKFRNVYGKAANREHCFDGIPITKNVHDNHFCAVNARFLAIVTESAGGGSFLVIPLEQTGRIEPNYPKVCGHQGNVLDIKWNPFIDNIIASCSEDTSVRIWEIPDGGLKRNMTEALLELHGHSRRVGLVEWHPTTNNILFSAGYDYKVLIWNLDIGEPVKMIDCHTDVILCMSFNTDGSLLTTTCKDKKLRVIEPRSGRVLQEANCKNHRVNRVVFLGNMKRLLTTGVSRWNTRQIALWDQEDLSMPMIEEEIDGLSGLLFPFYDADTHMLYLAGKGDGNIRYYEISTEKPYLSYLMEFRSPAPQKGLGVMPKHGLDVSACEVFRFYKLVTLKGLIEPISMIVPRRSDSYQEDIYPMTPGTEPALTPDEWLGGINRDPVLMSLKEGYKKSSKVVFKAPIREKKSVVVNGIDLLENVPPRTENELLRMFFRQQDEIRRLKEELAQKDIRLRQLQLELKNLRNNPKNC

The target of test [20] is T3, Phosphatase and actin regulator 1 (UniProt Q2M3X8).
T3 sequence: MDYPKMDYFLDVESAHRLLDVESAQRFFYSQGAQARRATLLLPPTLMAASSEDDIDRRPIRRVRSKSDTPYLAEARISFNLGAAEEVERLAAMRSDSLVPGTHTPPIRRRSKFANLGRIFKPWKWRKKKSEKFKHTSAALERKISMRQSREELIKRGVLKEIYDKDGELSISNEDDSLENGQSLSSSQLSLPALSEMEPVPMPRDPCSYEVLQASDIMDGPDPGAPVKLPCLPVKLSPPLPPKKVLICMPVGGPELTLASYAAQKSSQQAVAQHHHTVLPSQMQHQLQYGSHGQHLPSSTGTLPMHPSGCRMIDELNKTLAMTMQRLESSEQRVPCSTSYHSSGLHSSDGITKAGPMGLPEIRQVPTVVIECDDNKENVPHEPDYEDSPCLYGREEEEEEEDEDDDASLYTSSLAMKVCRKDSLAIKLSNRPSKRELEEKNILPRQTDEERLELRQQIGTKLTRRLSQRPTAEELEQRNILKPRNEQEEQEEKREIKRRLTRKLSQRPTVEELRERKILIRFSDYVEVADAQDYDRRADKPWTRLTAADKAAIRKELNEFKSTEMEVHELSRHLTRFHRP

In a further test the target is T4, Synaptopodin (UniProt Q8CC35).
T4 sequence: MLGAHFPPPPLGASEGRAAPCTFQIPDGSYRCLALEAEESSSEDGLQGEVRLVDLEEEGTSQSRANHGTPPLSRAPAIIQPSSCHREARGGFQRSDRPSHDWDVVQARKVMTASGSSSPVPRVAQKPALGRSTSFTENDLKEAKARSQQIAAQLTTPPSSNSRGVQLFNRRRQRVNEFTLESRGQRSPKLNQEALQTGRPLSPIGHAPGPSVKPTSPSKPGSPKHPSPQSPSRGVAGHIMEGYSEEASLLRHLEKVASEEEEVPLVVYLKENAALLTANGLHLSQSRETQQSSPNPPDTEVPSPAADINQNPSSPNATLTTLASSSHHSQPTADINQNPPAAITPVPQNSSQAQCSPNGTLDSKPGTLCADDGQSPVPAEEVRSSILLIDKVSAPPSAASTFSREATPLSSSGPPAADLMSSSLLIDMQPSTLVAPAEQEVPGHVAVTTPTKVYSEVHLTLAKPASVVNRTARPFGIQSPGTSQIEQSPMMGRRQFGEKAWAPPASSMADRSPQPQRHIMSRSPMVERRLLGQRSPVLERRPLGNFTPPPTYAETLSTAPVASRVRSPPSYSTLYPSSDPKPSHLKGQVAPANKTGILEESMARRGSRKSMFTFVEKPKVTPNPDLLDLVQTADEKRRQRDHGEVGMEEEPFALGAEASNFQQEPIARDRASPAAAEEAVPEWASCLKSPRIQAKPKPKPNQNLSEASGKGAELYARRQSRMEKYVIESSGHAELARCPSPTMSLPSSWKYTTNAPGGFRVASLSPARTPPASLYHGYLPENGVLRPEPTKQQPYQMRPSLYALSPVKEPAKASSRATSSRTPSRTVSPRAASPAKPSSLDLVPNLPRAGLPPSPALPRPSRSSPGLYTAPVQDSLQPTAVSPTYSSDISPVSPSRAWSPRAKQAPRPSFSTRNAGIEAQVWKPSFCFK

The target in a further test is T5, Tropomodulin-2 (UniProt Q9JKK7).
T5 sequence: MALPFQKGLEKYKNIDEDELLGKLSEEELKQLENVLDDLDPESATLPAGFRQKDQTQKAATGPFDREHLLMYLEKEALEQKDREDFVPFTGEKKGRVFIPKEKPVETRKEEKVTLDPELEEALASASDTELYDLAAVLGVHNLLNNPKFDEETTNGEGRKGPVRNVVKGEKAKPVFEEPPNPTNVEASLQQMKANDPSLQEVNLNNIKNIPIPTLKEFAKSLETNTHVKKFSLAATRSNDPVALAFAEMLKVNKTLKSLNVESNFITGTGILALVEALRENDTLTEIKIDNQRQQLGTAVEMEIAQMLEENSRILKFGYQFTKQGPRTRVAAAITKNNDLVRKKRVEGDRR

A further test has as its target T6, Twinfilin-2 (UniProt Q9Z0P5).
T6 sequence: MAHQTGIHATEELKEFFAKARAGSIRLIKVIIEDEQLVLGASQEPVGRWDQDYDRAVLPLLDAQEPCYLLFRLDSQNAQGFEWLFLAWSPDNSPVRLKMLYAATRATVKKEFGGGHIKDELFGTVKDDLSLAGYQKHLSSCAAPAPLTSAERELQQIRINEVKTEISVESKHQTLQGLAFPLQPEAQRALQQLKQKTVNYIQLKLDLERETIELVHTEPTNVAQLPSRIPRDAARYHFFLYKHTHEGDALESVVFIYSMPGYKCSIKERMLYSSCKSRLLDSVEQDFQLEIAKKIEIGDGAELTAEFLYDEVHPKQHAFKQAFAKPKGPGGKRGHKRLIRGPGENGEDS

AP-2 complex subunit beta, sequence (Q9DBG3 whole entry, one chain of several): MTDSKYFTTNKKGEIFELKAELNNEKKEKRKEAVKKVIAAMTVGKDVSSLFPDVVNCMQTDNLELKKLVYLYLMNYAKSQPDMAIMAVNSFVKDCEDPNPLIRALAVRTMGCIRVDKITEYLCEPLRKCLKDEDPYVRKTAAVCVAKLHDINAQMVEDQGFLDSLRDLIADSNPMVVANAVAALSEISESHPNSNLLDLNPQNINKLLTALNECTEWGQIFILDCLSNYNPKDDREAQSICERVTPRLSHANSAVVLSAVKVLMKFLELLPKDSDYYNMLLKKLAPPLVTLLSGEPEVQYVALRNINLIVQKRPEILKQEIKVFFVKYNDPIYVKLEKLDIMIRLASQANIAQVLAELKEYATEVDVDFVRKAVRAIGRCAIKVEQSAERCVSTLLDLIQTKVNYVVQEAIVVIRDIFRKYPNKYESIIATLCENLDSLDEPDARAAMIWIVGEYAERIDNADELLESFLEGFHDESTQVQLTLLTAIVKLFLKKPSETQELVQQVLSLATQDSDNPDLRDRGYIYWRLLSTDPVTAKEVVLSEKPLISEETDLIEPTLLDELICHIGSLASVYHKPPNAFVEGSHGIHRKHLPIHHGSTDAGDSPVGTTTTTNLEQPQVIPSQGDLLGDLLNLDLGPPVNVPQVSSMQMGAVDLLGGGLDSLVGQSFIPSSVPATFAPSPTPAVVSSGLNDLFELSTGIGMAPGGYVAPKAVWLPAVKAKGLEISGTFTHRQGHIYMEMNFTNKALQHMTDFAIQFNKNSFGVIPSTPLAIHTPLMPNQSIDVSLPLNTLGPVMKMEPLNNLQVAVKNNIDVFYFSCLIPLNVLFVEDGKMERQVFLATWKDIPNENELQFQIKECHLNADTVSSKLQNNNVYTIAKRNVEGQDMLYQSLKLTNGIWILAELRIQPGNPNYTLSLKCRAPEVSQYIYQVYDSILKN
AP-2 complex subunit sigma, P62743, sequence (P62743 whole entry, one chain of several): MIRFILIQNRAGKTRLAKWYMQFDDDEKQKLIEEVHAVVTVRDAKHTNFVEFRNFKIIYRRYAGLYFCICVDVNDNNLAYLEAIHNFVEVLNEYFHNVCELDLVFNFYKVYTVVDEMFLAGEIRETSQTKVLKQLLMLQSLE
Histone H1.2, sequence (P16403 whole entry): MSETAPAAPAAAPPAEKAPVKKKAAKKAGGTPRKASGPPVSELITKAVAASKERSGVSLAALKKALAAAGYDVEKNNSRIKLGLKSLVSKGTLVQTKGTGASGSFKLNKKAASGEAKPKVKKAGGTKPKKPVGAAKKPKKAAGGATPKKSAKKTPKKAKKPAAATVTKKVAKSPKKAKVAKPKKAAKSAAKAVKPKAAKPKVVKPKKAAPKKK

Consider Actin-related protein 3, Q99JY9, for which the “listed as a hit” value in [1] is reported as “yes”. For the substance L-lactate dehydrogenase A chain, P06151, in [2], the “listed as a hit” value is on record as “yes”. Regarding “Small ribosomal subunit protein eS6, P62754”, the “listed as a hit” value in [3] is “yes”.

Take “Actin-related protein 2/3 complex subunit 4, P59999”: the “listed as a hit” value in [4] and in test [5] was “yes” throughout. For the substance Histone H2A type 1-J, Q99878, the “listed as a hit” value with Histone H2B type 1-L and with Histone H2B type 1-M was “yes” in each case.

On to Histone H2B type 1-C/E/F/G/I, P62807, for which the “listed as a hit” value with Histone H2B type 1-L and with Histone H2B type 1-M was “yes” each time. As for Alpha-synuclein, O55042, in the test with Beta-synuclein, the “listed as a hit” value was “yes”. Consider Histone H1.4, P10412, for which the “listed as a hit” value (with Histone H1.2; in test [6]; in [7]; in test [8]) was “yes” in each case.

As to “Dihydropyrimidinase-related protein 2, O08553”, the “listed as a hit” value in [9] and in test [10] was “yes” each time. Turning to AP-2 complex subunit sigma, P62743, the “listed as a hit” value in test [11] is “yes”. With Histone H2A type 1-C, Q93077, the “listed as a hit” value with Histone H2A type 1-J is “yes”.

In the case of “Large ribosomal subunit protein eL8, P12970”, the “listed as a hit” value in test [12] is “yes”. For the substance “Large ribosomal subunit protein uL14, P62829”, in the test with Histone H2A type 1-J, the “listed as a hit” value is reported as “yes”. Actin-related protein 2, P61161: the “listed as a hit” value in test [1] and in test [13] was “yes” throughout. For the substance “Ubiquitin-ribosomal protein eS31 fusion protein, P62979”, the “listed as a hit” value is reported as “yes” with Actin, cytoplasmic 2; “yes” in the test with Epsin-1; “yes” in [14]. With “Small ribosomal subunit protein eS1, P61247”, in test [15], the “listed as a hit” value is “yes”. As for Histone H3.2, Q71DI3, the “listed as a hit” value in the test with Histone H2B type 1-L and with Histone H2B type 1-M was “yes” in each case. Regarding “Large ribosomal subunit protein uL3, P39023”, the “listed as a hit” value in [16] was “yes”. As to Histone H4, P62805, the “listed as a hit” value in the test with Histone H2B type 1-M is given as “yes”. Regarding “Large ribosomal subunit protein uL5, P62913”, in test [17], the “listed as a hit” value is “yes”. Histone H2B type F-S, P57053: the “listed as a hit” value with Histone H4 is given as “yes”. In the case of “Large ribosomal subunit protein eL31, P62900”, the “listed as a hit” value in test [18] is “yes”.

As for Actin, cytoplasmic 1, P60710, the “listed as a hit” value (in [19]; with Coronin-2B; in the test with Myosin-10; in [20]; with Synaptopodin; in the test with Tropomodulin-2) was “yes” in each case. Moreover, the “listed as a hit” value with Twinfilin-1, with Twinfilin-2 and in the test with Unconventional myosin-Va was “yes” each time.
